Here are results for three compounds from PubChem BioAssay (EPA / NIEHS).

Conditions in all cases: mRNA level, 48 h; actives raise or lower the signal
Read-out in test [1]: CFLAR gene, CFLAR (gene 8837)
Put plainly: LTEA_HepaRG_CFLAR: Life Technologies and Expression Analysis (LTEA) Assay for CFLAR gene using HepaRG (AID 2283455). The procedure, abridged:
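Differentiated HepaRG cells in serum-free induction medium were exposed 48 h in duplicate to eight half-log concentrations up to 100 uM in 0.5% DMSO; mRNA measured by TaqMan qRT-PCR, normalized to ACTB, GAPDH, POLR2A; bidirectional fitting versus DMSO.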

Read-out in test [2]: Forkhead box O1 (FOXO1), FOXO1 (gene 2308)
As to the kind of experiment: LTEA_HepaRG_FOXO1: Life Technologies and Expression Analysis (LTEA) Assay for Forkhead box O1 (FOXO1) using HepaRG (AID 2283456). The procedure, abridged:
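Differentiated HepaRG cells, in serum-free induction medium with 0.5% DMSO, exposed 48 h in duplicate to 8-point half-log series from 100 uM. FOXO1 mRNA measured by TaqMan qRT-PCR, normalized to ACTB, GAPDH, POLR2A; bidirectional fit versus DMSO.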

Read-out in test [3]: growth arrest and DNA damage 45 (GADD45A), GADD45A (gene 1647)
Put plainly: LTEA_HepaRG_GADD45A: Life Technologies and Expression Analysis (LTEA) Assay for growth arrest and DNA damage 45 (GADD45A) using HepaRG (AID 2283458). The procedure, abridged: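 Differentiated HepaRG cells exposed 48 h in serum-free induction medium to 8 concentrations, top 100 uM in half-log steps, 0.5% DMSO. GADD45A mRNA quantified by qRT-PCR, normalized to ACTB, GAPDH and POLR2A; bidirectional fit versus DMSO.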

Read-out in test [4]: Forkhead box O3 (FOXO3), FOXO3 (gene 2309)
Put plainly: LTEA_HepaRG_FOXO3: Life Technologies and Expression Analysis (LTEA) Assay for Forkhead box O3 (FOXO3) using HepaRG (AID 2283459). The procedure, abridged:
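Differentiated human HepaRG cells, 48 h post-plating, exposed in duplicate for 48 h in serum-free induction medium; 8-point half-log series from 100 uM in 0.5% DMSO. FOXO3 mRNA by TaqMan qRT-PCR, normalized to ACTB/GAPDH/POLR2A; bidirectional fit versus DMSO.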

Read-out in test [5]: ABC Transporter (ABCB1), ABCB1 (gene 5243)
As to the kind of experiment: LTEA_HepaRG_ABCB1: Life Technologies and Expression Analysis (LTEA) Assay for ABC Transporter (ABCB1) using HepaRG (AID 2283460). In a few lines: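 HepaRG cells exposed in duplicate for 48 h in serum-free induction medium to eight half-log concentrations up to 100 uM in 0.5% DMSO. ABCB1 mRNA quantified by qRT-PCR, normalised to ACTB, GAPDH and POLR2A; fitted bidirectionally versus DMSO.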

Read-out in test [6]: growth arrest and DNA damage 45 (GADD45B), GADD45B (gene 4616)
As to the kind of experiment: LTEA_HepaRG_GADD45B: Life Technologies and Expression Analysis (LTEA) Assay for growth arrest and DNA damage 45 (GADD45B) using HepaRG (AID 2283461). The procedure, abridged:
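Transcript level quantified by Fluidigm TaqMan qRT-PCR with three housekeeping genes for normalization, analyzed for up- or down-regulation against 0.5% DMSO. HepaRG cultures dosed 48 h at eight half-log concentrations up to 100 uM, duplicates.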

Read-out in test [7]: ABC Transporter (ABCC3), ABCC3 (gene 8714)
As to the kind of experiment: LTEA_HepaRG_ABCC3: Life Technologies and Expression Analysis (LTEA) Assay for ABC Transporter (ABCC3) using HepaRG (AID 2283462). In a few lines:
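Transcript level by TaqMan qRT-PCR, normalised to three housekeeping genes, fitted in both directions relative to vehicle. Chemicals tested in duplicate at eight half-log concentrations up to 100 uM for 48 h on HepaRG cells (0.5% DMSO).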

Read-out in test [8]: ABC Transporter (ABCB11), ABCB11 (gene 8647)
Put plainly: LTEA_HepaRG_ABCB11: Life Technologies and Expression Analysis (LTEA) Assay for ABC Transporter (ABCB11) using HepaRG (AID 2283463). In a few lines: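 Differentiated human HepaRG cells in serum-free induction medium, dosed in duplicate for 48 h. Eight-point half-log series from 100 uM in 0.5% DMSO; ABCB11 mRNA by qRT-PCR, normalized to ACTB, GAPDH, POLR2A, fitted bidirectionally versus DMSO.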

Read-out in test [9]: ABC Transporter (ABCC2), ABCC2 (gene 1244)
As to the kind of experiment: LTEA_HepaRG_ABCC2: Life Technologies and Expression Analysis (LTEA) Assay for ABC Transporter (ABCC2) using HepaRG (AID 2283464). The procedure, abridged: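 Endpoint is ABCC2 transcript level from qRT-PCR, normalized to three housekeeping genes and fitted bidirectionally relative to DMSO. Human HepaRG cells received test chemical for 48 h at up to 100 uM (8 points, half-log steps, 0.5% DMSO), duplicate wells.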

Read-out in test [10]: ATP-citrate lyase (ACLY), ACLY (gene 47)
As to the kind of experiment: LTEA_HepaRG_ACLY: Life Technologies and Expression Analysis (LTEA) Assay for ATP-citrate lyase (ACLY) using HepaRG (AID 2283466). In a few lines: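 Differentiated HepaRG cells exposed 48 h in serum-free induction medium to eight half-log concentrations up to 100 uM in 0.5% DMSO, duplicates. Transcript measured by Fluidigm TaqMan qRT-PCR, normalized to ACTB, GAPDH, POLR2A; bidirectional fit versus DMSO.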

Read-out in test [11]: Peroxisomal acyl-coenzyme A oxidase 1 (ACOX1) gene, ACOX1 (gene 51)
As to the kind of experiment: LTEA_HepaRG_ACOX1: Life Technologies and Expression Analysis (LTEA) Assay for Peroxisomal acyl-coenzyme A oxidase 1 (ACOX1) gene using HepaRG (AID 2283467). The procedure, abridged:
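HepaRG cells, plated 48 h then switched to serum-free induction medium, were exposed in duplicate for 48 h to 8-point half-log concentrations up to 100 uM in 0.5% DMSO. ACOX1 mRNA was measured by qRT-PCR, normalized to ACTB/GAPDH/POLR2A, and fitted bidirectionally versus DMSO.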

Read-out in test [12]: Alkaline Phosphatase, Placental (ALPP) gene, ALPP (gene 250)
Put plainly: LTEA_HepaRG_ALPP: Life Technologies and Expression Analysis (LTEA) Assay for Alkaline Phosphatase, Placental (ALPP) gene using HepaRG (AID 2283468). In a few lines:
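ALPP transcript level, measured by qRT-PCR and normalized to three housekeeping genes (ACTB, GAPDH, POLR2A), after 48 h dosing of differentiated HepaRG in serum-free induction medium. Top concentration 100 uM with half-log dilutions (8 points, 0.5% DMSO, duplicates); bidirectional fitting relative to DMSO.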

Read-out in test [13]: Bcl-2 (BAD) gene, BAD (gene 572)
Put plainly: LTEA_HepaRG_BAD: Life Technologies and Expression Analysis (LTEA) Assay for Bcl-2 (BAD) gene using HepaRG (AID 2283469). In a few lines:
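Differentiated HepaRG cells were exposed in duplicate in 0.5% DMSO for 48 h to eight-point half-log concentrations up to 100 uM. BAD mRNA was measured by Fluidigm TaqMan qRT-PCR, normalized to ACTB, GAPDH and POLR2A, and fitted bidirectionally against DMSO.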

Read-out in test [14]: Bcl-2 (BAX) gene, BAX (gene 581)
Put plainly: LTEA_HepaRG_BAX: Life Technologies and Expression Analysis (LTEA) Assay for Bcl-2 (BAX) gene using HepaRG (AID 2283470). In a few lines:
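Differentiated HepaRG cells exposed 48 h in serum-free induction medium, eight half-log concentrations from 100 uM, in duplicate, 0.5% DMSO vehicle. BAX mRNA by TaqMan qRT-PCR, normalised to ACTB, GAPDH and POLR2A.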

Read-out in test [15]: adenosine kinase (ADK) gene, ADK (gene 132)
Put plainly: LTEA_HepaRG_ADK: Life Technologies and Expression Analysis (LTEA) Assay for adenosine kinase (ADK) gene using HepaRG (AID 2283471). In a few lines: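 ADK expression quantified by qRT-PCR, normalised to three housekeeping genes, after 48 h exposure of HepaRG cells to eight concentrations (top 100 uM, half-log steps, duplicate, 0.5% DMSO). Up- or down-regulation fitted relative to vehicle.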

Read-out in test [16]: Alpha-fetoprotein (AFP) gene, AFP (gene 174)
Put plainly: LTEA_HepaRG_AFP: Life Technologies and Expression Analysis (LTEA) Assay for Alpha-fetoprotein (AFP) gene using HepaRG (AID 2283472). In a few lines: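 Differentiated human HepaRG cells exposed 48 h in serum-free induction medium, 8-point half-log series from 100 uM in 0.5% DMSO, duplicate. AFP mRNA by qRT-PCR, normalized to ACTB, GAPDH, POLR2A; bidirectional fit vs DMSO.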

Read-out in the next test: BCL2L11 (gene 10018)
As to the kind of experiment: LTEA_HepaRG_BCL2L11: Life Technologies and Expression Analysis (LTEA) Assay for Bcl-2 (BCL2L11) gene using HepaRG (AID 2283473). The procedure, abridged:
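BCL2L11 transcript levels are measured by Fluidigm qRT-PCR, normalized to three housekeeping genes. HepaRG cultures were plated 48 h, then treated 48 h with test chemical (top 100 uM, half-log, 0.5% DMSO vehicle); curves were fitted bidirectionally against DMSO.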

Read-out in test [17]: Apolipoprotein A-V (APOA5) gene, APOA5 (gene 116519)
Put plainly: LTEA_HepaRG_APOA5: Life Technologies and Expression Analysis (LTEA) Assay for Apolipoprotein A-V (APOA5) gene using HepaRG (AID 2283474). In a few lines: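 APOA5 transcript levels were quantified by qRT-PCR, normalized to three housekeeping genes, after 48 h chemical treatment of HepaRG cells (8 points, 100 uM maximum, half-log steps, 0.5% DMSO). Curves fitted in both directions against vehicle.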

Structures are written as SMILES. Activity calls are given as the source filed them. How the source made its calls: active means hit-call score of the fitted dose curve at least 0.9, where 1 is the maximum; inactive means score below 0.9.

In the case of `CN(C[C@@H](CC[N+]12CCC(C3CCCCC3)(CC1)CC2)c1ccc(Cl)c(Cl)c1)C(=O)c1cc(C(F)(F)F)cc(C(F)(F)F)c1`, the AC50 was 50 µM (active) in test [1]; 35.9 µM (active) in [2]; 0.171 µM (active) in [3]; 30.6 µM (active) in test [4]; 74.2 µM (active) in test [5]; 14.5 µM (active) in [8]. In addition, the half-maximal activity concentration (AC50) is 63.3 µM (active) in [9]; 63.5 µM (active) in test [11]; 3.14 µM (active) in [12]; 23.2 µM (active) in test [16]; 8.93 µM (active) in test [17]. Further, the compound was classed as inactive in test [6], in test [7], in test [10], in test [13], in test [14] and in [15]. Moreover, the call with BCL2L11 (gene 10018) was inactive.
Regarding `CO[C@H]1/C=C/O[C@@]2(C)Oc3c(C)c(O)c4c(O)c(c(/C=N/N5CCN(C)CC5)c(O)c4c3C2=O)NC(=O)/C(C)=C\C=C\[C@H](C)[C@H](O)[C@@H](C)[C@@H](O)[C@@H](C)[C@H](OC(C)=O)[C@@H]1C`, the result in [1], in [2], in test [3], in [4], in [6] and in [7] was inactive. Further, the compound was called inactive in test [8], in test [10], in test [11], in test [13], in [14] and in [15]. Further, the result (in the test with BCL2L11 (gene 10018); in test [17]) was inactive. Further, the half-maximal activity concentration (AC50) in [5] is 0.442 µM (active); in [9], 0.344 µM (active); in test [12], 31.2 µM (active); in test [16], 13 µM (active).
Regarding `O=CCCCC=O`, the call in test [1], in test [2], in test [3], in test [4], in [5] and in [6] was inactive. Also, the result in [7], in [8], in test [9], in [10], in test [11] and in test [12] was inactive. The result (in [13]; in test [14]; in test [16]; in the test with BCL2L11 (gene 10018); in test [17]) was inactive.

Usually AC50 stands for the concentration at which the activity in the assay is half-maximal.
